{"source": "PubChem BioAssay AID588342", "about": "(National Center for Advancing Translational Sciences (NCATS), 2011)", "note": "The campaign covered roughly 360,000 compounds. About 25,000 (6.9%) were called active. Another 9% or so got no clear call; they are omitted. The call rests on the fitted dose curve; in most records, active means well fitted inhibition curve with a large enough effect; inconclusive means small, poorly fitted or top-dose-only effect; inactive means flat fitted curve, though single readings scatter. Many of the other results were omitted from the sample, so actives are more common in it than they were.", "data": [{"biological_target": "Luciferin 4-monooxygenase (Photinus pyralis) (UniProt P08659)", "sequence (P08659 whole entry, looked up)": "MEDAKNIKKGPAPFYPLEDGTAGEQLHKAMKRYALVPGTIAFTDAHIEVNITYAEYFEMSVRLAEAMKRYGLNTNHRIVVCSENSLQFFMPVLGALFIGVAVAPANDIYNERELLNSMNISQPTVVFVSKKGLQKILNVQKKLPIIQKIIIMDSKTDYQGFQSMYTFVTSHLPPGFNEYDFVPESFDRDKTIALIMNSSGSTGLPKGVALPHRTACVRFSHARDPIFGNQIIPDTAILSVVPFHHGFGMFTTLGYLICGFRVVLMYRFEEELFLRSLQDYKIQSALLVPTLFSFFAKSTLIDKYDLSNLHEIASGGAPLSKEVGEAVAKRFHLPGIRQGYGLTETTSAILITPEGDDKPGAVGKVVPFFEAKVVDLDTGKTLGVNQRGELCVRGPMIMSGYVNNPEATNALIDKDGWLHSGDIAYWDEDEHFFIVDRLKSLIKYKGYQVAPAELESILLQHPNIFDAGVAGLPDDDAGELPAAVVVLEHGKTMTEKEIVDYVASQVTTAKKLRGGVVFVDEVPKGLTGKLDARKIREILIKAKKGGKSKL", "assay": "qHTS profiling assay for firefly luciferase inhibitor/activator using purifed enzyme and Km concentrations of substrates (counterscreen for miR-21 project); further: nearly all actives have a fitted effect of over 55% in size;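 on activity change, negative = inhibition: plate controls were vehicle for no effect and reference inhibitor for full effect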", "details": "purified FLuc, luminescence inhibition; series mostly up to 57.5 µM; activity change, negative = inhibition: at the top concentration", "source_text": "MLPCN Grant: 1 R21 NS059478-01 (miR-21 grant) Assay Provider: NCGC NCGC Assay Overview: Firefly (Photinus pyralis) luciferase is one of the most commonly used transcriptional reporters for a number of reasons. It is considered one of the more dynamically responsive reporters -that is, responsive to changes in reporter transcription - as it requires no post-translational modifications and is enzymatically active directly after protein synthesis (Wood, 1998). Additionally, the half-life of the luciferase protein is short relative to other reporter-gene products (Wood, 1995). Whereas reporters with long half-lives potentially allow for increased signal due to accumulation of reporter-gene product, once accumulated in the cell, dynamic changes in reporter-gene expression may be difficult to detect(Fan and Wood, 2007; Almond et al., 2004). It has been shown that wild-type P. pyralis luciferase has a half-life of approximately […] hours in mammalian cells (Thompson et al., 1991). Firefly luciferase reporter-gene assays are also generally considered one of the most sensitive assay types (Wood, 1995; Wood, 1998). Although light produced in a bioluminescence reaction is of lower intensity than that produced during fluorescence emission, this is offset by little to no background light inherent to luminescent assays. Thus the luciferase reporter can be expressed at much lower levels than fluorescent proteins while still providing robust signal. # However, it was initially observed, in 1991, by Thompson et al., that compounds that resemble the substrates of firefly luciferase (FLuc) can act as competitive inhibitors of the enzyme, and that these compounds, upon interaction with luciferase in the cell, can actually stabilize the protein and increase its half-life. Accumulated intracellular FLuc protein can be measured as an increase in luminescence signal, upon addition of detection reagents (which contain high concentrations of FLuc substrates) commonly used in high-throughput screening. In cell-based reporter gene assays that use FLuc as the reporter gene to quantitate the potential influence of a given compound against the target biology, this apparent increase in luminescence can mistakenly be interpreted as identification of a compound that is active against the target of interest. This is the case for the miR-21 FLuc reporter gene assay used to identify inhibitors of the miR-21 pathway (PubChem AID 2289) - compounds of interest will inhibit miR-21 biogenesis/expression or activity, and are identified by causing an increase in luminescence, due to increased FLuc translation. However, FLuc inhibitory compounds that stabilize the FLuc protein will give an identical read-out, making it difficult to distinguish compounds that are active against the target from those active against FLuc. Previous profiling work to determine the prevalence of compounds that affect FLuc enzymatic activity (PubChem AID 411) identified that ~3% of the MLSMR library (then at ~72K) inhibited FLuc. […] Since the MLSMR had grown to ~350K compounds, and since it was expected that a significant percentage of compounds found active in the miR-21 FLuc assay would be FLuc inhibitors, the library was screened for activity against FLuc using a biochemical assay of purified FLuc and KM concentrations of FLuc substrates (D-luciferin and ATP).\nNCGC Assay Protocol Summary: Reagents: 50mM Tris acetate, pH 7.5; 10mM Mg acetate; 10uM D-luciferin (Sigma #L9504); 10uM ATP; 0.01% Tween-20; 0.05% BSA; 10nM P. pyralis luciferase (Sigma #L9506) Control compounds used were two known firefly luciferase inhibitors (compounds (2) and (5) in Auld et al., 2010), and DMSO. […]", "values": [{"smiles": "COC(=O)c1ccccc1NC(=S)NC(=O)c1ccccc1F", "activity change, negative = inhibition": "-17.6% (inactive)"}, {"smiles": "COc1cccc(N2C(=O)C3CCCN3C2c2ccc(F)cc2)c1", "note": "(stereo not drawn)", "activity change, negative = inhibition": "-2.91% (inactive)"}, {"smiles": "CCOc1ccccc1NC(=O)Cn1ncc2ccc([N+](=O)[O-])cc21", "activity change, negative = inhibition": "-1.68% (inactive)"}, {"smiles": "Oc1ccc(Br)cc1/C=N/Nc1ccccn1", "Potency": "8.49 µM (active)"}, {"smiles": "Cn1cc(CN2CCCCC2c2ccccn2)c(-c2ccc3c(c2)OCCO3)n1", "note": "(stereo not drawn)", "activity change, negative = inhibition": "0.917% (inactive)"}, {"smiles": "COc1ccccc1CNC(=O)CCn1c(=O)c2ccccc2n(CC(=O)Nc2ccc(Br)cc2F)c1=O", "activity change, negative = inhibition": "-1.36% (inactive)"}, {"smiles": "COc1cccc(C(=O)Nc2ccc(NC(=O)c3ccco3)cn2)c1", "Potency": "21.3 µM (active)"}, {"smiles": "CC(C)CN(C(=O)c1ccc2c(c1)OCO2)C1CCS(=O)(=O)C1", "note": "(stereo not drawn)", "activity change, negative = inhibition": "0.66% (inactive)"}, {"smiles": "O=C(c1ccc(S(=O)(=O)c2ccccc2)cc1)N1CCCCCC1", "activity change, negative = inhibition": "4.38% (inactive)"}, {"smiles": "COc1cccc(NC(=O)NCCN2CCCCC2)c1", "activity change, negative = inhibition": "-1.18% (inactive)"}, {"smiles": "Cc1nn(-c2ccccc2)c(C)c1NC(=O)CCl", "activity change, negative = inhibition": "-1.67% (inactive)"}, {"smiles": "Cc1ccc(S(=O)(=O)N2CCC(C(=O)Nc3cc(C)ccc3C)CC2)cc1", "activity change, negative = inhibition": "-1.47% (inactive)"}, {"smiles": "CCOc1ccc(C(=O)c2cn(Cc3ccccc3OC)c3ccc(F)cc3c2=O)cc1", "activity change, negative = inhibition": "0.01% (inactive)"}, {"smiles": "COc1ccc(CNc2nc(-c3ccccc3)nn2C(=O)c2ccccc2OC)cc1", "Potency": "inactive"}, {"smiles": "CCCCc1nn2c(=O)cc(COC(=O)c3ccc(NC(=O)c4ccccc4C)cc3)nc2s1", "activity change, negative = inhibition": "-2.13% (inactive)"}, {"smiles": "COc1ccccc1CNc1nc2ccc(Cl)cc2n2cnnc12", "activity change, negative = inhibition": "1.56% (inactive)"}, {"smiles": "COc1ccc(-c2cc(-c3ccc(F)cc3)nc3c2COc2ccccc2-3)cc1", "activity change, negative = inhibition": "2.55% (inactive)"}, {"smiles": "O=C(Nc1ccc(O)c(-c2nc3ccccc3o2)c1)c1ccc(-c2cccc(Cl)c2)o1", "activity change, negative = inhibition": "3.47% (inactive)"}, {"smiles": "Cc1ccnc(SCC(N)=O)n1", "activity change, negative = inhibition": "-2.98% (inactive)"}, {"smiles": "CCCCOc1ccc(Cn2c(=O)oc3ccc(C)cc32)cc1OC", "activity change, negative = inhibition": "-11.5% (inactive)"}, {"smiles": "COC(=O)C1=C(C)NC(=S)NC1c1ccc(OCC(=O)N2CC(C)OC(C)C2)c(OC)c1", "note": "(stereo not drawn)", "activity change, negative = inhibition": "3.18% (inactive)"}, {"smiles": "Cc1ccc(/C=N/NC(=O)C2=NNC(c3ccccc3)(c3ccccc3)C2)c(O)c1", "activity change, negative = inhibition": "-13.1% (inactive)"}, {"smiles": "CSc1ccc(/C=N\\NC(=O)CC(=O)NC(C)C)cc1", "activity change, negative = inhibition": "-5.08% (inactive)"}, {"smiles": "CCC(=O)N1CCc2cc(S(=O)(=O)NC(Cc3ccccc3)C(=O)NCc3ccc(C)cc3)ccc21", "note": "(stereo not drawn)", "activity change, negative = inhibition": "-1.03% (inactive)"}, {"smiles": "O=C(CSC(=S)N1CCCCC1)c1c(F)cccc1F", "Potency": "2.13 µM (active)"}, {"smiles": "CCOC(=O)CSc1nnc(-c2ccc([N+](=O)[O-])cc2)o1", "activity change, negative = inhibition": "-18% (inactive)"}, {"smiles": "CCc1ccc(-c2cc(C(=O)NCc3ccco3)c3ccccc3n2)s1", "Potency": "5.36 µM (active)"}, {"smiles": "COc1ccc(CNc2nc(-c3ccc(Cl)cc3)cc(C(F)(F)F)n2)cc1", "activity change, negative = inhibition": "-3.26% (inactive)"}, {"smiles": "CCOC(=O)c1ccc(NC(=O)c2nc(SCc3ccc(F)cc3)ncc2Cl)cc1", "activity change, negative = inhibition": "-7.43% (inactive)"}, {"smiles": "CCOc1ccc(CCNC(=O)COC(=O)c2ccc(F)c(S(=O)(=O)N3CCOCC3)c2)cc1OCC", "activity change, negative = inhibition": "0.0182% (inactive)"}, {"smiles": "COC(=O)C(NC(C)=O)(Nc1nc2c(s1)CCCC2)C(F)(F)F", "note": "(stereo not drawn)", "activity change, negative = inhibition": "-1.43% (inactive)"}, {"smiles": "COc1ccc(-n2c(C)cc(C(=O)COC(=O)c3cc(OC)c(OC)cc3NC(=O)c3cccs3)c2C)cc1", "activity change, negative = inhibition": "-2.76% (inactive)"}, {"smiles": "O=C(CN(Cc1ccccc1)C(=O)c1ccc2c(c1)OCCO2)NCc1ccc2c(c1)OCO2", "activity change, negative = inhibition": "-1.85% (inactive)"}, {"smiles": "COc1cc(/C=C2/C(=O)NN(c3cccc(Cl)c3)C2=O)cc(Br)c1O", "Potency": "30.1 µM (active)"}, {"smiles": "Cc1c(C=O)c2ccccc2n1CC(=O)O", "activity change, negative = inhibition": "-1.92% (inactive)"}, {"smiles": "CCOC(=O)c1ccc(NC(=S)Nc2cc(C)cc(C)n2)cc1", "activity change, negative = inhibition": "-0.345% (inactive)"}, {"smiles": "O=C(NCCCO)c1nn(-c2ccc(Cl)cc2)nc1CO", "activity change, negative = inhibition": "-18.3% (inactive)"}, {"smiles": "CCOC(=O)N1CCc2c(sc3c2c(=O)n(-c2ccc(CC)cc2)c(=O)n3C)C1", "activity change, negative = inhibition": "0.141% (inactive)"}, {"smiles": "Cc1ccc(S(=O)(=O)N2CCOCC2)cc1NC(=O)CSc1nnc(N)s1", "activity change, negative = inhibition": "2.58% (inactive)"}, {"smiles": "Cc1cccc(COc2ccccc2/C=N/Nc2ccc([N+](=O)[O-])cc2)c1", "activity change, negative = inhibition": "-1.93% (inactive)"}, {"smiles": "O=C(C1CCCN(S(=O)(=O)c2cccc3nonc23)C1)N1CCN(c2ccccc2F)CC1", "note": "(stereo not drawn)", "activity change, negative = inhibition": "-8.46% (inactive)"}, {"smiles": "CCOc1ccc(C2C(C(=O)Nc3ccc(Cl)cc3)=C(C)Nc3nc(C(F)(F)F)nn32)cc1", "note": "(stereo not drawn)", "activity change, negative = inhibition": "1.24% (inactive)"}, {"smiles": "CN1CCc2ccccc2C1Cc1ccccc1NC(=O)c1sc2ccccc2c1Cl", "note": "(stereo not drawn)", "activity change, negative = inhibition": "-3.51% (inactive)"}, {"smiles": "S=C(NCc1ccco1)Nc1ccc2c(c1)OCCO2", "Potency": "15.1 µM (active)"}, {"smiles": "CN(CC(=O)Nc1ccc(F)cc1)CC(=O)N1CCCCC1", "activity change, negative = inhibition": "13.3% (inactive)"}, {"smiles": "CC(=O)C1C(c2ccc(Cl)cc2)c2c(n[nH]c2C)CC1(C)O", "note": "(stereo not drawn)", "activity change, negative = inhibition": "3.98% (inactive)"}, {"smiles": "CCOc1cc(-c2nnc(SCC(=O)NC3CCCCC3)nc2-c2ccc(OC)c(OCC)c2)ccc1OC", "activity change, negative = inhibition": "2.92% (inactive)"}, {"smiles": "Cc1ccc(-c2cn3cc(C)ccc3n2)cc1", "Potency": "0.107 µM (active)"}, {"smiles": "O=C(COC(=O)c1ccco1)NCc1ccc(Cl)cc1", "activity change, negative = inhibition": "-13.8% (inactive)"}, {"smiles": "CN(Cc1ccccc1)S(=O)(=O)c1ccc(F)c(C(=O)Nc2cccc(Cl)c2Cl)c1", "activity change, negative = inhibition": "-12.7% (inactive)"}, {"smiles": "Cc1cc(NC(=O)COc2ccc(Cl)cc2Cl)n(CCC#N)n1", "Potency": "19 µM (active)"}, {"smiles": "O=C(c1ccccc1F)N1CCC(c2nc3c(nnn3Cc3cccc(F)c3)c(=O)[nH]2)CC1", "activity change, negative = inhibition": "-15.3% (inactive)"}, {"smiles": "Cc1ccc(S(=O)(=O)N(C)C)cc1NC(=O)C1Cc2ccccc2CN1C(=O)c1ccco1", "note": "(stereo not drawn)", "activity change, negative = inhibition": "-1.51% (inactive)"}]}]}
